# High-throughput results as filed in PubChem BioAssay.
# Shown are actives, neighbours in structure and some others; about 11% of the full set was active somewhere.
# Pf growth 96h = inhibits malaria parasite growth, 96 h | actives 6.9% (n = 320,000) | AID 504834 | P. falciparum luciferase reporter growth, 96 h | Potency, µM (titrated, usually from 28.7 µM), for the others: at the highest dose activity change, negative = inhibition, actives largely listed as inhibitors; also: % is scaled to controls: 0 for no effect and ±100 for the full control effect
#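 P. falciparum expressing integrated firefly luciferase grown in erythrocytes (2% hematocrit, 0.05% parasitemia final) with compounds for 96 hours at 37 C, 5% CO2. Growth inhibition read as loss of luminescence after adding luciferase detection reagent.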
# NS1 function inh = blocks influenza NS1 protein function; actives 0.4% (n = 270,000); Potency, µM (highest dose often 46.1 µM), for the others: at the top dose activity, positive = more growth; calls by dose curve; also: actives are rising curves; nearly all actives have a fitted effect of over 50% in size
#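 OD600 was taken as the measure of yeast growth restored by compound in an NS1-expressing S. cerevisiae strain. Cells had been washed out of glucose medium and diluted 1:100 into galactose -URA medium, pH 6.0.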
# AMA1-RON2 inh = AMA1-RON2 (P. falciparum) interaction inhibition. AlphaScreen AMA1-biotinylated RON2 peptide binding. Potency, µM (titrated, usually from 58.2 µM), for the others: at the highest dose activity change, negative = inhibition, actives largely listed as inhibitors. actives 0.2% (n = 360,000);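 also: 0% = vehicle wells and -100% = peptide control; nearly all actives have a fitted effect of over 45% in size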
#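 AMA1 (3D7) with his tag at 25 nM final met compounds first, then biotinylated RON2 peptide at 25 nM; detection used donor plus acceptor beads, 10 µg/mL apiece, read by AlphaScreen after 30 min at room temperature.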
# Sm TGR block = S. mansoni TGR enzyme inhibition | purified TGR, DTNB reduction, TNB absorbance 405 nm | Potency, µM (series often up to 114 µM), for the others: at the highest dose activity change, negative = inhibition, usual class: inhibitors | actives 3% (n = 360,000); also: % is scaled to controls: 0 for no effect and ±100 for the full control effect; nearly all actives have a fitted effect of over 60% in size
#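 TGR 20 nM + NADPH 100 uM (dispensed conc.), cpd preinc 15 min RT; start with NADPH (500 uM addition) then DTNB (15 mM addition). Kinetic TNB absorbance, 405 nm filter. Four-parameter Hill fit across titration.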
# Pf growth 48h = inhibits P. falciparum growth in the first generation, 48 h | P. falciparum luciferase growth in erythrocytes, 48 h | Potency, µM (top dose mostly 28.7 µM), for the others: at the highest dose activity change, negative = inhibition, usual class: inhibitors | actives 5.9% (n = 310,000) | AID 504832; also: % is scaled to controls: 0 for no effect and ±100 for the full control effect
#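 Read-out is firefly luciferase luminescence from an integrated reporter in P. falciparum, so falling signal marks reduced parasite growth. Infected erythrocytes were at 2% hematocrit and 0.1% parasitemia (final) in Albumax-supplemented RPMI 1640.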
# The depositor's hits bear a star; u = inconclusive; x = no result shown; [ ] = remark or other dose. Unless noted, calls follow the shape of the dose curve; as a rule, active = well fitted curve in the direction sought with a large enough effect; inconclusive = small, poorly fitted or top-dose-only effect, or another doubt; inactive = no such curve, though single readings can be large; an effect the other way counts as inactive or inconclusive. Potency is read from the fitted curve at half-maximal effect.
SMILES,Pf growth 96h,NS1 function inh,AMA1-RON2 inh,Sm TGR block,Pf growth 48h
O=C(O)CCc1ccc(-c2cccs2)n1CC1CCCO1 (stereo unspecified),-2.7%[5.75 µM],9.3%,-9.1%,8.91µM*,3.0%
COC(=O)C1=C(C)NC(=O)NC1c1ccco1 (stereo unspecified),-21.5%,x,1.1%,-10.5%,-49.8%[5.75 µM]
COc1c(C)cc(C(=O)C2CCCN(Cc3cccc(O)c3)C2)cc1C (stereo unspecified),0.7%,-12.9%,-5.0%,-15.2%,11.7µM*
Cc1ccc(C)c(NC(=O)C(NS(=O)(=O)c2ccc3c(c2)CCC(=O)N3)c2ccccc2)c1 (stereo unspecified),x,x,x,10.2%,x
COc1cc(OC)c2nc(C)c3c(c2c1)N(c1ccc(O)cc1)CC3,13.1µM*,8.2%,-0.7%,4.8%,u
COc1ccc(C(C)=O)cc1COC(=O)Cc1cc(OC)c(OC)c(OC)c1,-1.3%,-4.9%,-0.7%,11.2µM*,-2.3%
Cc1cc(-c2c(C)[nH]n(-c3ccccc3)c2=O)n(-c2ccccc2)n1,16.2%,u,-2.9%,11.9%,5.8%
CCOCCCN(C(=O)Cn1nnc(-c2ccc(C)o2)n1)C(C(=O)NCC1CCCO1)c1ccc(F)cc1 (stereo unspecified),u,-1.8%,-1.2%,-0.4%,4.4%
N#Cc1ccc(NCC(=O)Nc2ccc(S(=O)(=O)N3CCCCC3)cc2)cc1,u,x,-3.7%,0.1%,9.28µM*
O=C(CS(=O)(=O)c1ccccc1)Nc1ncc([N+](=O)[O-])s1,0.7%,26.0%,-9.2%,u,11.7%
Cc1ccc(N(C)C(=O)Oc2ccc(C(=O)c3ccc(Cl)cc3)cc2)cc1,4.65µM*,13.4%,11.4%,19.9%,-4.8%
CCOc1ccc(C(=O)NCC(=O)N2CCCC2)cc1,49.1%,16.6%,29.4%,3.7%,10.6%
CCN(CCO)c1ncnc2c1sc1nc(CC(C)C)c3c(c12)CC(C)(C)OC3,15.0%,10.6%,-8.0%,0.5%,41.8%
COc1ccc2nc(-c3ccccc3)cc(C(=O)OCC(=O)N3CCCCC3)c2c1,u,x,73.0%,5.0%,11.7µM*
COC(=O)C(CC(C)C)NC(=O)C(N)Cc1ccccc1 (stereo unspecified),174.3%,14.5%,15.5%,7.1%,14.6%
Cn1cccc1Cc1nnc(SCC(=O)Nc2ccccc2F)n1-c1ccc(F)cc1,u,10.3%,15.6%,u,13.1µM*
CCc1cccc2c(C#N)cn(CC(=O)NCCOC)c12,-21.0%,-5.5%,5.1%,3.9%,10.4µM*
COc1ccc(C(=O)NNC(=O)CSc2nnc(-c3cccnc3)o2)cc1,u,2.8%,9.9%,10.3%,-29.8%
COc1cc(NC(=O)CCc2nnc3ccc(N4CCCC4)nn23)cc(OC)c1OC,u,4.8%,-1.5%,-7.0%,u
CCn1c(=O)cc(SCC(=O)N2CCOCC2)c2ccccc21,u,3.6%,5.2%,-8.3%,20.4%
COc1ccc(CCNC(=O)C2CC3Cn4c(nc5ccccc54)C3N2Cc2ccccc2)cc1 (stereo unspecified),x,x,-2.5%,x,x
Cc1cc(C)c(OCC(=O)NCC(C)(C)N2CCOCC2)c(C)c1,1.3%,x,32.8%,1.8%,u
C/C(=C\c1ccccc1)C(=O)Nc1ccc(Cl)cn1,309.9%,-27.7%,-1.5%,-20.9%,80.6%
CC(C)(C)OC(=O)NCCCC[C@H](NC(=O)c1nc[nH]c1C(=O)N[C@@H](CCCCNC(=O)OC(C)(C)C)C(=O)OC(C)(C)C)C(=O)OC(C)(C)C,1.65µM*,-9.1%,139.2%,-1.6%,2.08µM*
Cc1onc(-c2ccccc2)c1C(=O)n1nnc2ccccc21,51.3%,-89.4%,16.5%,17.8µM*,17.1%
SMILES,Pf growth 96h,NS1 function inh,AMA1-RON2 inh,Sm TGR block,Pf growth 48h
CCOC(=O)N1CCN(C(=O)COc2ccccc2OC)CC1,x,-3.4%,2.8%,6.5%,2.33µM*
NS(=O)(=O)c1ccc(CCNc2ncnc3c2cnn3-c2cccc(Cl)c2)cc1,x,x,x,0.0%,x
CCOC(=O)c1c[nH]c2c3c(ccc2c1=O)CCCC3,u,4.0%,-7.8%,6.0%,0.329µM*
Cc1ccc2c(C(=O)CN3CCOCC3)c(C)[nH]c2c1,21.8%,-1.3%,-5.8%,u,-4.1%
Cc1ccc(NC(=O)c2oc3ccc4c(c3c2C)C(=O)CC(C)(C)O4)c(C)c1,x,x,x,6.6%,x
Nc1nonc1C(=O)NCCNCc1ccccc1,11.7µM*,2.8%,8.1%,-2.0%,x
CN(C)Cc1cc(C(C)(C)C)c(O)c(C(C)(C)C)c1,1.04µM*,-14.0%,-5.7%,22.4µM*,29.2%
O=C(Cc1cccc(NC(=O)C2CCN(C(=O)c3ccccc3)CC2)c1)Nc1cccc(C(=O)N2CCCC2)c1,-3.9%,x,-3.7%,-11.0%,u
CC(C)(C)CN1CCNC[C@H]1Cc1cccc2ccccc12,9.28µM*,x,-0.7%,22.4µM*,u
COCCNC(=O)CN1C(=O)NC2(CCCc3cc(OC)ccc32)C1=O (stereo unspecified),1.2%,3.9%,-9.2%,-2.5%,-2.9%
CC1(C)Cc2c(c(-c3ccco3)nc3sc4c(NCC5CCCO5)ncnc4c23)CO1 (stereo unspecified),u,9.4%,5.5%,79.4µM*,-1.5%
Cc1ccc(C(=O)COC(=O)COc2ccccc2C)cc1,53.4%,3.5%,38.4%,6.0%,13.2%
COc1ccc(C2CC(c3ccccc3)=NN2C(=O)c2ccc(F)cc2)cc1 (stereo unspecified),-24.3%,1.9%,-4.7%,-1.0%,11.7µM*
CNC(=S)n1cnc(N)n1,-13.3%,3.0%,51.0%,-0.9%,-6.9%
O=C(/C=C/Nc1ccccc1Oc1ccccc1)c1ccco1,u,-6.2%,-24.9%,-27.0%,10.4µM*
CCc1cccc2c(C#N)cn(CCOc3ccccc3OC)c12,-14.0%,-3.9%,19.0%,7.0%,u
COc1cc(C(=O)Nc2ccc(NC(=O)c3ccc(Br)cc3)cc2)cc(OC)c1OC,x,x,x,-4.6%,x
COc1ccc(C(=O)/C=C/Nc2ccc(S(=O)(=O)Nc3cccc(C(C)=O)c3)cc2)cc1,u,-5.4%,-2.5%,2.4%,u
O=C(NCc1ccc(F)cc1)C(=O)NCC(c1cccs1)S(=O)(=O)c1cccs1 (stereo unspecified),x,x,x,25.1µM*,x
CC(C)C(C(=O)O)N1C(=O)/C(=C/C=C/c2ccco2)SC1=S (stereo unspecified),u,15.2%,u,11.2µM*,74.7%
OCCCc1nc2ccccc2n1CCc1ccccc1,u,2.5%,2.7%,-15.4%,u
Cc1ccc(C)n1-c1ccc(C(=O)N2CCOCC2)cc1,203.4%,u,11.4%,8.91µM*,-22.1%
CCN(CC)S(=O)(=O)c1ccc2c(c1)N(CC(=O)Nc1cccc(C)c1C)C(=O)C1CCCN21 (stereo unspecified),x,x,x,-3.2%,x
